From PubChem BioAssay
Compounds with a hit are over-represented: about 28% of the library has one in this group of screens.
Mac1 fbg enh: enhancers of CD11b/CD18 adhesion to fibrinogen, primary screen, K562 cells, luminescence | 93,000 tested, 0.07% active | Integrin beta-2 (Homo sapiens) + Integrin alpha-M (Homo sapiens), P05107+P11215 | ATPlite luminescence | activation, % at 10 µM | AID 1499, 2009;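 active = 10 µM primary screen giving 50% or more activity, confirmed by 40% or more on retest at that dose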
CYP2C19 inhib: blockers of cytochrome P450 2C19 activity – biochemical, luminescence, ADME assay, primary screen | CYP2C19 Supersomes, luciferin-H EGE luminescence, 30 min | inhibition, % at 5 µM | 96,000 tested, 21% active;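 active = CYP2C19 inhibition above a set limit at 5 µM in the primary screen, cut at about 50% in these data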
Target sequence (P33261 whole entry, looked up): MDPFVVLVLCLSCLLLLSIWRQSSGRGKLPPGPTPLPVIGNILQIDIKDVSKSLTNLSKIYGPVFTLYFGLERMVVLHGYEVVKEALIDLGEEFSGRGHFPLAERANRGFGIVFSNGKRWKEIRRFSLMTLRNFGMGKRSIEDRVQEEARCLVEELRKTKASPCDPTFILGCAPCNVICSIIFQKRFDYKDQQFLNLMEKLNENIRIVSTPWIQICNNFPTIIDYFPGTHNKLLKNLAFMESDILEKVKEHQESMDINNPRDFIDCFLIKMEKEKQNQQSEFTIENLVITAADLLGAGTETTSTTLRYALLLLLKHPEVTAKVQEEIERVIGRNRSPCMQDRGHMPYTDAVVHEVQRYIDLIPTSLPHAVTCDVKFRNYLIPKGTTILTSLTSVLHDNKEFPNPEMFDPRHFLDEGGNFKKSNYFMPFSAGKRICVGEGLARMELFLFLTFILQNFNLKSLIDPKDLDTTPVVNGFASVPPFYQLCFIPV
CYP2C19 activ: human CYP2C19 activators, primary screen, biochemical, luminescence; Cytochrome P450 2C19 (Homo sapiens), P33261; recombinant CYP2C19, luciferin-H EGE luminescence; active compounds read high; 0 = fully inhibited enzyme, 1 = untreated enzyme; activation factor at 5 µM; 96,000 tested, under 10 active; AID 1025, 2008;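 active = activation factor of at least 2 at 5 µM in the primary screen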
CYP2C9 act: human CYP2C9 activators, primary screen, biochemical, luminescence | AID 1024, 2008 | recombinant CYP2C9, luciferin-H conversion; active compounds read high; factor 1 = untreated enzyme, 0 = blocked | 96,000 tested, 1.4% active | Cytochrome P450 2C9 (Homo sapiens), P11712 | activation factor at 5 µM;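 active = activation factor of 2 or more for CYP2C9 at a 5 µM dose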
CYP2C9 inh: blockers of cytochrome P450 2C9 activity – biochemical, luminescence, ADME assay, primary screen. CYP2C9 Supersomes, luciferin-H conversion. 96,000 tested, 20% active. inhibition, % at 5 µM. P11712;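 active = blocking of liver enzyme CYP2C9 beyond about 50% at 5 µM, limit read from the data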
CD11b adhes inh: inhibitors of CD11b/CD18 adhesion to fibrinogen, primary screen, K562 cells, luminescence; Integrin beta-2 (Homo sapiens) + Integrin alpha-M (Homo sapiens), P05107+P11215; ATPlite luminescence; Mn2+ added to activate the integrin; inhibition, % at 10 µM; 93,000 tested, 0.54% active; AID 1497, 2009;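 active = primary inhibition of 50% or more at 10 µM, then 40% or more on retest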
Of the large screens only hits and unclear results are named; the others gave an inactive call.

O=C(CCc1ccccc1)NC(NC(=S)Nc1ccc(Cl)cc1)C(Cl)(Cl)Cl (configuration not stated)	CYP2C9 inh 92.5
Cc1ccccc1Cn1cc(NC(=O)c2nc3ncccn3n2)cn1	none
CN1C(=O)c2cccc3c(S(=O)(=O)NCc4ccco4)ccc1c23	CYP2C19 inhib 94, CYP2C9 inh 79
Cn1c(=O)[nH]c(=O)c2c1nc(N1CCN(c3cccc(Cl)c3)CC1)n2CCCc1ccccc1	none
O=C(CC1NCCNC1=O)Nc1ccc2c(c1)OCO2 (configuration not stated)	none
CCOC(=O)c1c(C2CC2)csc1NC(C)=O	none
COc1ccc(OC)c(N2Cc3cc(C)c(C)cc3C2)c1	CYP2C9 inh 88.5
Cc1c(C(=O)N2CCN(S(C)(=O)=O)CC2)oc2ccccc12	CYP2C19 inhib 91
Cn1c(=O)oc2cc(S(=O)(=O)N3CCC4(CC3)OCCO4)ccc21	CYP2C19 inhib 75.3
CN(c1cccc(NC(=O)CN2C(=O)c3ccccc3S2(=O)=O)c1)S(C)(=O)=O	none
CC/C(=C\C(=O)c1ccncc1)Nc1ccc(Br)cc1	CYP2C19 inhib 99, CYP2C9 inh 89
COc1ccc(-n2cnnc2SCC(=O)c2cc(C)n(Cc3cccs3)c2C)cc1	CYP2C19 inhib 99, CYP2C9 inh 76
CCCn1nc(C(=O)NC2CCCc3ccccc32)c2ccccc2c1=O (configuration not stated)	none (no result: CYP2C19 inhib, CYP2C19 activ, CYP2C9 act, CYP2C9 inh)
COc1ccccc1NC(=O)c1ccc(NS(=O)(=O)c2cccc3cccnc23)cc1	none (no result: CYP2C19 inhib, CYP2C19 activ, CYP2C9 act, CYP2C9 inh)
Cc1c(C(=O)N2CCN(CCc3ccccc3)CC2)oc2ccccc12	CYP2C19 inhib 73
CCN(CC(=O)NC)S(=O)(=O)c1ccc(Br)cc1	CYP2C19 inhib 52
O=S(=O)(NCc1ccccc1)c1ccc(S(=O)(=O)N(Cc2cccs2)CC2CCCO2)cc1 (configuration not stated)	none
CCCn1c(SCC(=O)c2cc(OC)ccc2OC)nnc1C(C)C	CYP2C19 inhib 92.5
O=[N+]([O-])c1ccc(CSc2nnc(-c3cnccn3)o2)cc1	CYP2C19 inhib 90
COC(=O)c1cc(OC)c(OC)cc1NC(=S)N1CCCC(CO)C1 (configuration not stated)	none
CCOc1ccc(N2C(=O)CC(NCCc3ccc(S(N)(=O)=O)cc3)C2=O)cc1 (configuration not stated)	none
CCn1c(SCC(=O)c2ccc(NS(=O)(=O)c3ccccc3)cc2)nnc1-c1cccs1	CYP2C9 inh 94
COc1ccc(NC(=O)Cn2nnc(C(=O)NCc3ccco3)c2N)c(OC)c1	none
COCCCn1c(-c2ccccc2Cl)n[nH]c1=S	none
Oc1ccc(Br)cc1-c1cc(-c2ccccc2F)[nH]n1	none
Cc1ccc(Nc2cc(C)nc(-c3ccccc3O)n2)cc1	CYP2C9 inh 55
CC(=O)c1cccc(NC(=O)c2ccc(Br)o2)c1	none
COC(=O)NNC(=O)c1ccccc1C	none
CCOC(=O)CCn1cc(F)c(=O)n(Cc2ccccc2)c1=O	CYP2C19 inhib 52
COc1ccc(CNC(=O)Cn2nc(Cc3cccnc3)c3ccccc3c2=O)cc1	CYP2C9 inh 76
COc1ccc(OC)c(NC(=O)c2c(NC(=O)CNCc3ccco3)sc3c2CCC3)c1	CYP2C9 inh 65
COc1ccc2[nH]c3c(N4CCN(Cc5ccc6c(c5)OCO6)CC4)ncnc3c2c1	CYP2C19 inhib 58, CYP2C9 inh 82
Cc1sc2ncnc(N3CCCCC3C)c2c1C (configuration not stated)	CYP2C19 inhib 78.9
CCOC(=O)C(NC(=O)Nc1ccc(F)cc1)(OCC)C(F)(F)F (configuration not stated)	CYP2C19 inhib 50
Nc1nc(CN2CCN(Cc3ccccc3)CC2)nc(Nc2ccccc2)n1	none (no result: Mac1 fbg enh, CD11b adhes inh)
Cc1cccc2cc(CN(C(=O)c3cnccn3)C3CCCCC3)c(Cl)nc12	none
O=C(CSc1nnc(-c2ccccc2O)o1)Oc1ccc(OCc2ccccc2)cc1	none
N=C1SCC(=O)N1c1nc(-c2ccccc2)cs1	none (no result: Mac1 fbg enh, CD11b adhes inh)
c1ccc(-c2nc3ccccc3c3nncn23)cc1	none
CON(C)c1nc(OCC#N)nc(N(C)C)n1	none (no result: CYP2C19 inhib, CYP2C19 activ, CYP2C9 act, CYP2C9 inh)
COC(=O)c1sc(NC(=O)c2ccco2)nc1C	none
COc1ccc(NC(=O)c2cc(C3CC3)on2)c(OC)c1	CYP2C9 act 2.9
CC(C)(C)C(=O)[C@H]1[C@H](c2ccccc2)[C@@]2(N=C(c3ccccc3)OC2=O)C2c3ccccc3C=NN21 (some centres not stated)	CYP2C19 inhib 53 (no result: Mac1 fbg enh, CD11b adhes inh)
COC(=O)c1nn(-c2ccccc2)c(Sc2ccc(Cl)cc2)c1/C=N/O	CYP2C9 inh 54.6
O=C1CC(N(CCc2ccccc2)C(=S)Nc2cc(Cl)ccc2Cl)C(=O)N1c1c(Cl)cccc1Cl (configuration not stated)	CYP2C9 inh 53.5
O=C(NCCOC(=O)c1cccs1)c1cccnc1	CYP2C19 inhib 61
O=S(=O)(c1ccc(Cl)cc1)c1cnc(-c2cccnc2)nc1-c1ccccc1	CYP2C19 inhib 51.5 (no result: Mac1 fbg enh, CD11b adhes inh)
COc1ccccc1OCC(=O)Nc1nnc(-c2ccco2)s1	none
CCOc1ccc(-c2nc(C#N)c(NC3CC3)o2)cc1	CYP2C19 inhib 69
COc1ccccc1NC(=O)CSc1nnc(C2CCCCC2)n1C	CYP2C19 inhib 65.4
COc1cc(NC(=O)c2csc3c2CCCC3)ncn1	none
Cc1ccc2c3c1C(=O)C(=O)N3C(C)(C)CC2C (configuration not stated)	none
c1ccc(COc2ccc(Nc3ncnc4nc[nH]c34)cc2)cc1	none
CCOC(=O)N1CCC(=NNS(=O)(=O)c2cccc([N+](=O)[O-])c2)CC1	none
O=C(CSCC(=O)N1CCCCC1)Nc1nc(-c2ccc(Cl)s2)cs1	CYP2C19 inhib 58, CD11b adhes inh 84
COc1cccc(NC(=O)Cn2nc(Cc3cccnc3)c3ccccc3c2=O)c1	CYP2C9 inh 59
COc1cc(S(=O)(=O)N(Cc2ccco2)C2CCCC2)ccc1-n1cnnn1	CYP2C19 inhib 98, CYP2C9 inh 74
O=C(NCc1ccc(Cl)cc1)c1cnn2ccccc12	CYP2C19 inhib 76
CCC(C)(C)NC(=O)CN(C(=O)c1snc(C(N)=O)c1N)c1ccc2c(c1)OCCO2	CYP2C9 inh 63.7
CCNNC(=O)C(O)(c1cccc(C)c1)c1cccc(C)c1	none (no result: CYP2C19 inhib, CYP2C19 activ, CYP2C9 act, CYP2C9 inh)
C/C=C/c1ccc(OCCCN2C(=O)NC(C)(C)C2=O)c(OC)c1	none
Cc1[nH]c2ccccc2c1C(=O)CN1CCCC1	none
